D2 ag-1 – agonists of human D2 dopamine receptor; activation, % at 2 µM; P14416; AID 485358; 0.53% of 340,000 active; HEK293 T-REx D2 cells, calcium flux agonist mode;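 active = activation over 3 SD above normal in the single-dose calcium agonist read, cut at about 30% in these data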; also: 0% is about no effect
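HEK293 Trex D2 cells, tetracycline-induced, o/n 30 C 5% CO2; no-wash Ca dye, RT 30–90 min; 10-cycle baseline, 23 nl cpd added, kinetic Ca read 180 s; agonist hits = positive Ca response.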
D2 antagonist – antagonizes the human D2 dopamine receptor; HEK293 TREx D2 cells, calcium flux, dopamine EC80; inhibition, % at 10 µM; 2% of 340,000 active; AID 485344; in the data active = inhibition above about 30%; inactive = below that, where a call was filed; also: 0% is about no effect
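Inhibition of EC80 dopamine-driven calcium flux, recorded kinetically, defines activity here; cells are a tetracycline-induced HEK293 T-REx line expressing force-coupled D2.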
D2 ag-2 – activates the human D2 dopamine receptor; AID 624465; 0.084% of 360,000 active; DiscoveRx PathHunter D2 beta-arrestin, luminescence, 90 min; 100% = 57 uM dopamine signal; P14416; activation, % (no concentration beside the values); in the data active = activation above about 40%; inconclusive = between about 15% and that limit
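DiscoveRx PathHunter D2 beta-arrestin cells (2,100/well) attached overnight, then compound-stimulated 90 min at 37 C in HBSS/10 mM HEPES/0.1% Tween-20 buffer; beta-galactosidase complementation read by luminescence after 1 h at ambient temperature. Dopamine 57 uM final (EC100) as control.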
D2 PAM-1 – potentiates the human D2 dopamine receptor allosterically; DiscoveRx D2 beta-arrestin cells, luminescence, 90 min; 100% = 57 uM dopamine signal; 0.23% of 360,000 active; potentiation, % (concentration not given with the values); P14416; AID 624464; in the data active = potentiation above about 50%; inconclusive = mostly about 30% to 49%
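PathHunter D2 cells, attached overnight at 37 deg C, received compound in DMSO plus dopamine at EC20 (50 nM final) for 90 min at 37 deg C. Beta-arrestin recruitment was read as luminescence after 1 h with detection reagent at ambient temperature.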
D2 PAM-2 – D2 dopamine receptor (human) potentiation; 0.34% of 340,000 active; AID 485347; potentiation, % at 10 µM; HEK293 T-REx D2, calcium flux, EC20 dopamine potentiation; P14416;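 active = potentiation over 3 SD above the plate norm, cut at about 30% in these data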; also: 0% is about no effect
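Potentiation of an EC20 dopamine calcium response is measured in a force-coupled, tetracycline-inducible Hek293 Trex D2 line. Compound-only kinetic reads over 180 s flag agonists before dopamine addition.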
D3 arrestin ag – confirmation of human D3 dopamine receptor agonists, beta-arrestin; shares compounds with D2 ag-1; DiscoveRx D3 beta-arrestin cells, luminescence, 90 min; Potency, µM (highest dose often 76.9 µM), without a hit: at the highest dose activation, hits mostly activators; 4% of 2,300 active; AID 720506;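 also: potency is read from the fitted curve at half-maximal effect; 100% = dopamine control response; nearly all actives have a fitted effect of over 70% in size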
Target sequence (P35462 whole entry, looked up): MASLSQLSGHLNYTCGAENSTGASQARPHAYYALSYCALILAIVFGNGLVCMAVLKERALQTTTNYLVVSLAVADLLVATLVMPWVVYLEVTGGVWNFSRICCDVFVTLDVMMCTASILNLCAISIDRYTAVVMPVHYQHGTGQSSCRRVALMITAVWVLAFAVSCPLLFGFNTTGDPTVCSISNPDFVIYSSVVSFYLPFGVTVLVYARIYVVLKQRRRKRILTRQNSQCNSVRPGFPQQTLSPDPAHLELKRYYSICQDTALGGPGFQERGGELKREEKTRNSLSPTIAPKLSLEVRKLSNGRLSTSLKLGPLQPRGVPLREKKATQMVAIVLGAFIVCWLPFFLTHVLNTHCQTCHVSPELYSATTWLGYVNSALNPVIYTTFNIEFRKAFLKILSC
D2 ag-3 – D2 receptor agonism, beta-arrestin counterscreen | shares compounds with D2 ag-1 | DiscoveRx PathHunter D2 beta-arrestin, luminescence, 90 min; response scale: percent relative to full dopamine signal | Potency, µM (doses to about 76.9 µM), for the others: at the highest dose activation, actives largely listed as activators | 5.9% of 2,300 active | AID 720507; also: potency is read from the fitted curve at half-maximal effect; % of control where 0% means no effect; nearly all actives have a fitted effect of over 70% in size
An asterisk follows results filed as active. Hits are enriched below; roughly 2.4% of the tested compounds scored in any of these assays. Unless noted, calls follow the shape of the dose curve; as a rule, active = well fitted activation curve with a large enough effect; inconclusive = small, poorly fitted or top-dose-only effect; inactive = flat fitted curve, though single readings scatter.

How did Cc1oc(-c2ccccc2Cl)nc1CS(=O)CC(=O)N1CCN(c2ccccc2)CC1 (stereo unspecified) do in these assays?
D2 ag-1: 43*; D2 antagonist: -16; D2 ag-2: 3; D2 PAM-1: 15; D2 PAM-2: -3; D3 arrestin ag: 0%; D2 ag-3: 4%

Results for COc1cc(F)cc(C2=CC(=O)C[C@H](c3ccc(F)cc3)C2)c1 ?
D2 ag-1: -1; D2 antagonist: -6; D2 ag-2: -1; D2 PAM-1: -8; D2 PAM-2: 2

How did CC(C)CC[n+]1ccccc1/C=C/c1ccc(N(C)C)cc1 do in these assays?
D2 ag-1: 10; D2 antagonist: 5; D2 ag-2: -2; D2 PAM-1: -10; D2 PAM-2: 11; D3 arrestin ag: 10%; D2 ag-3: 17%

Results for COc1ccccc1NC(=O)C(C)OC(=O)C(C)SCC(=O)Nc1ccc(C)cc1 (stereo unspecified) ?
D2 ag-1: -1; D2 antagonist: 10; D2 ag-2: -3; D2 PAM-1: -20; D2 PAM-2: -14; D3 arrestin ag: -2%; D2 ag-3: -3%

Results for COCCNCCOc1ccccc1-c1ccccc1 ?
D2 ag-1: -1; D2 antagonist: 8; D2 ag-2: 4; D2 PAM-1: -32; D2 PAM-2: 20

What do the screens show for `CCOC(=O)c1c(/N=C/c2ccc(O)cc2O)sc2c1CCC2`?
D2 PAM-2: -2

Results for Cc1cccc(/C=N/NC(=O)NC2CCCCC2)c1 ?
D2 ag-1: 3; D2 antagonist: 26; D2 ag-2: -6; D2 PAM-1: -7; D2 PAM-2: -10; D3 arrestin ag: -3%; D2 ag-3: -3%

Results for COc1ccc([N+](=O)[O-])cc1NC(=O)CCN1CCN(c2ccccc2OC)CC1 ?
D2 ag-1: 66*; D2 antagonist: 101*; D2 ag-2: 3; D2 PAM-1: -34; D2 PAM-2: -27; D3 arrestin ag: -7%; D2 ag-3: 7%

What do the screens show for `COC(=O)c1ccccc1S(=O)(=O)N1CCC(NC(=O)c2ccccc2)CC1`?
D2 ag-1: 0; D2 antagonist: -13; D2 ag-2: -3; D2 PAM-1: -5; D2 PAM-2: 3

What do the screens show for `O=C(O)CCSc1nc2ccccc2s1`?
D2 ag-1: 2; D2 antagonist: 5; D2 ag-2: -1; D2 PAM-1: 0; D2 PAM-2: 8

What do the screens show for `CC1=C(C(=O)Nc2cccc(C(=O)NC(C)C)c2)SCCO1`?
D2 ag-1: -1; D2 antagonist: 14; D2 ag-2: 5; D2 PAM-1: 3; D2 PAM-2: 1

How did O=C(c1ccccc1)N1CCN(Cc2ccccc2)CC1 do in these assays?
D2 ag-1: 3; D2 antagonist: 21; D2 ag-2: 1; D2 PAM-1: -28; D2 PAM-2: -11; D3 arrestin ag: -23%; D2 ag-3: inconclusive

What do the screens show for `CC(C)CCOP(=O)(c1ccc(N(C)C)cc1)C(O)c1ccccc1F` (stereo unspecified)?
D2 ag-2: -2; D2 PAM-1: -6; D2 PAM-2: 8

What do the screens show for `O=C(O)CCc1ccc(-c2cccs2)n1CCc1ccccc1`?
D2 ag-2: 3; D2 PAM-1: -15; D2 PAM-2: -11; D3 arrestin ag: 5%; D2 ag-3: 6%

Results for CCCCNC(=O)C1(C)CCCCN1C(=O)c1cc2ccccc2s1 (stereo unspecified) ?
D2 ag-2: -3; D2 PAM-1: -6

What do the screens show for `Cc1sc2nc(CSCC(=O)Nc3ccc(Cl)cc3F)[nH]c(=O)c2c1C`?
D2 ag-1: 0; D2 antagonist: 2; D2 ag-2: -5; D2 PAM-1: 14; D2 PAM-2: 1; D3 arrestin ag: -4%; D2 ag-3: -6%

Results for COc1ccc(OC)c(NC(=O)CN2C(=O)CCc3cc(S(=O)(=O)N4CCCCC4)ccc32)c1 ?
D2 ag-1: 4; D2 PAM-2: 1

Bioassay records from PubChem.
